Drawing on PubChem BioAssay (NCATS), this text covers Potency and activation for 40 compounds.

Results filed as inconclusive are left out. Entries that show only a call come without a potency. Active and inactive are the calls of the source. Calls come from the whole dose curve; as a rule, active = well fitted curve in the direction sought with a large enough effect; inconclusive = small, poorly fitted or top-dose-only effect, or another doubt; inactive = no such curve, though single readings can be large; an effect the other way counts as inactive or inconclusive.
Potency is the fitted concentration of half-maximal effect.

Sequence of Tumor susceptibility gene 101 protein (Homo sapiens) (Q99816 whole entry, looked up): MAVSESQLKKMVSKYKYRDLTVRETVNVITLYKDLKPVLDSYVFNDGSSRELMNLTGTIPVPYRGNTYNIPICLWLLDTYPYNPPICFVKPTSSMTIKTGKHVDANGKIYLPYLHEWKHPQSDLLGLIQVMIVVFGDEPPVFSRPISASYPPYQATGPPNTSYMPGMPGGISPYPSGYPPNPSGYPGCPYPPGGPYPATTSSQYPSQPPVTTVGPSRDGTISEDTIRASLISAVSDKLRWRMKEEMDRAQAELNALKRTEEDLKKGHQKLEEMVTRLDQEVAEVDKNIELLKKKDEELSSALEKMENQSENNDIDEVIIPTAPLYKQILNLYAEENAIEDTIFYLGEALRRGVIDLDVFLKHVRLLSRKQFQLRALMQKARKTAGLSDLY

The first assay has as its target Tumor susceptibility gene 101 protein (Homo sapiens) (UniProt Q99816). Nature of the assay: qHTS Assay for Iinhibitors of HIV-1 Budding by Blocking the Interaction of PTAP/TSG101: Hit Validation (AID 651600). Note: nearly all actives have a fitted effect of over 70% in size. To be noted: PTAP peptide/TSG101 UEV interaction, biochemical assay; series mostly up to 57.5 µM. The procedure, abridged:
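Measuring PTAP–Tsg101 interaction by FP: protein at 10 uM and fluorescent peptide at 50 nM (final), buffer 10 mM HEPES pH 7.5 with 0.15 M NaCl, 3 mM EDTA, 0.1 mM TCEP, 0.01% Tween 20; 20 min incubation, r.t.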
Background: In qHTS, concentration-response curves come from the screen itself.
Take `CC(=Nc1ccc(C)cc1C)c1sc2ccccc2c1O`: the Potency result is “inactive”.
As for `CCSc1nnc(-c2sc3nnc(-c4ccccc4)c(-c4ccccc4)c3c2N)o1`, the Potency is 25.9 µM (active).
On to `CCCCNc1ccc2c3c(cccc13)C(=O)N(CCCC)C2=O`, for which the Potency is 4.11 µM (active).
In the case of `O=C(C1=NN(c2ccccc2)C2C(=O)N(c3ccccc3)C(=O)C12)c1ccccc1` (stereo not drawn), the Potency entry was “inactive”.

The target in the next assay is Rap guanine nucleotide exchange factor 3 (Homo sapiens) (UniProt O95398). Nature of the assay: Confirmatory qHTS for antagonist of cAMP-regulated guanine nucleotide exchange factor 3 (EPAC1) (AID 1645880). Note: nearly all actives have a fitted effect of over 55% in size. To be noted: EPAC1 Rap1B-BODIPY-GDP exchange, fluorescence; activity, negative = inhibition: at 115 µM (top of the series). The procedure, abridged: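 Nucleotide exchange uses 100 nM EPAC1, 250 nM RAP1B-BODIPY-GDP and 50 uM GDP, with compounds in a concentration-titration series. After 5 min at room temperature, fluorescence (480 nm ex/540 nm em) is read every 5 min for 30 min. Data are normalized to control ATA and DMSO.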
Sequence of Rap guanine nucleotide exchange factor 3 (Homo sapiens) (O95398 whole entry, looked up): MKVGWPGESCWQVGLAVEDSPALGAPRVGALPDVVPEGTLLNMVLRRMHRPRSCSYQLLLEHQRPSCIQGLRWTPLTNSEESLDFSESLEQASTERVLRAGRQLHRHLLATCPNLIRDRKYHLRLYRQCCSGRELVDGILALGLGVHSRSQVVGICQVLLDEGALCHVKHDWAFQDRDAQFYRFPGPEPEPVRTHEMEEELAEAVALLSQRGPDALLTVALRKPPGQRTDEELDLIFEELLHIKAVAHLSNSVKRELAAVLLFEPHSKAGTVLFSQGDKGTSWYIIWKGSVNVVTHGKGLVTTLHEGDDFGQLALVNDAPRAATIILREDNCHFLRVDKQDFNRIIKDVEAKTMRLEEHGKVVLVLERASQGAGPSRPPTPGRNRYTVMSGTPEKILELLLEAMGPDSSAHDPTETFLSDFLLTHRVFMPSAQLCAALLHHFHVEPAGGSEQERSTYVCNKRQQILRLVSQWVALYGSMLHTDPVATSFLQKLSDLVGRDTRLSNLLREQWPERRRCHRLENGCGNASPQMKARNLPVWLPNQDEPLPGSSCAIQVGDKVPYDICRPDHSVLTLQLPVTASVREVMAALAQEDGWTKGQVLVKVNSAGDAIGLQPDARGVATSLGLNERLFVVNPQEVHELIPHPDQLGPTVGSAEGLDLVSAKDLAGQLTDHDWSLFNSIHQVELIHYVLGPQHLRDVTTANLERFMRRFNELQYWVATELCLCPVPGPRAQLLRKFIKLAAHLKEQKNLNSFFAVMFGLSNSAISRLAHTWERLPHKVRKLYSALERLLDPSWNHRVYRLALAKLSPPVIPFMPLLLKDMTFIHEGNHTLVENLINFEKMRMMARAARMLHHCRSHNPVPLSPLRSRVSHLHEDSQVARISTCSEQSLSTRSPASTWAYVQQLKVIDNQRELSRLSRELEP
As for `N#C/C(=C\c1ccc(Sc2ccc(Cl)cc2)o1)c1nc2ccccc2[nH]1`, the Potency entry was “inactive”.
For the compound `C=Cc1ccc(CC2(C)C(=O)Nc3ccc(-c4cccnc4)cc32)cc1` (stereo not drawn), the Potency result is “inactive”.
For `CCN(CC)c1ccc2cc(C(=O)NNC(=O)c3ccc(S(=O)(=O)N4CCCCC4)cc3)c(=O)oc2c1`, the Potency entry is “inactive”.
In the case of `O=C1c2ccccc2-c2onc3c(Br)cc(NC4CCCCC4)c1c23`, the Potency entry is “inactive”.
Regarding `CC(=Nc1ccc(C)cc1C)c1sc2ccccc2c1O`, the Potency result was “inactive”.
For `CCSc1nnc(-c2sc3nnc(-c4ccccc4)c(-c4ccccc4)c3c2N)o1`, the Potency entry was “inactive”.
For the compound `COc1ccc2c(c1)CCC1C2=NN(/C(C)=C/C(C)=O)C1c1cccc(F)c1` (stereo not drawn), the Potency entry is “inactive”.
On to `CCOC(=O)c1cc(C)sc1NC(=O)CSC1=NCCS1`, for which the Potency result is “inactive”.
On to `COc1ccc(Oc2ncc3nc(C)c(=O)n(Cc4cccs4)c3n2)cc1`, for which the Potency entry is “inactive”.
For the compound `CC(=O)/C(=N\Nc1ccccc1)Sc1cccc2cccnc12`, the Potency entry is “inactive”.
`O=C1/C(=C\c2cc(Cl)c(O)c(Cl)c2)SC(=S)N1Cc1ccccc1`: the Potency result is “inactive”.
`COc1ccc(-c2csc3nc(C)nc(N4CCCCC4)c23)cc1OC`: the Potency result is “inactive”.
In the case of `COc1cc2c(cc1OC)C1(C)N(CC2)C(C(C)=O)=NN1c1ccc(Cl)cc1` (stereo not drawn), the Potency result is “inactive”.
Consider `CC(=O)CCc1oc2c([N+](=O)[O-])cccc2c1-c1ccc(C)o1`, for which the Potency entry is “inactive”.
Turning to `Cc1cc(N(C)C)c(C)cc1/C=C/c1ccnc2ccccc12`, the Potency entry was “inactive”.
As to `COC(=O)C1=NN(c2ccc(C)cc2)C2(S1)SC(C(C)=O)=C(C)N2c1ccccc1` (stereo not drawn), the Potency result was “inactive”.
As for `CCCCNc1ccc2c3c(cccc13)C(=O)N(CCCC)C2=O`, the Potency entry is “inactive”.
With `COC(=O)c1cc2oc(C)cc2n1Cc1ccc(C)cc1`, the Potency entry is “inactive”.
Same read-out and setting: under `CN(C)c1ccc(/C=C/c2ccnc3c(Cl)cccc23)cc1` stands “inactive”; under `CCN(CC)c1ccc(C=C2SC(=S)NC2=O)cc1`, “inactive”; under `O=C(C1=NN(c2ccccc2)C2C(=O)N(c3ccccc3)C(=O)C12)c1ccccc1` (stereo not drawn), “inactive”.
`COc1ccc(CCNC(=S)N2CCN(S(=O)(=O)c3ccc(F)cc3)CC2)cc1`: the Potency result is “inactive”.
On the same count and under the same terms, to `O=C1N(Cc2ccccc2)c2ccc(Cl)cc2C12OCCO2` belongs “inactive”.
Take `N=C1/C(=C\c2coc3ccccc3c2=O)C(=O)N=C2SC=CN12`: the Potency result was “inactive”.
As to `COc1ccc(-c2nn(-c3ccccc3)cc2/C=C2/SC(=S)N(CCC(=O)O)C2=O)cc1`, the Potency result is “inactive”.
In the case of `CN(C)c1ccc(-c2cc3ccccc3c(=O)o2)cc1`, the Potency result is “inactive”.
On the same count and under the same terms, to `N#CC(C#N)=C1C=C2C=C(N3CCCCCC3)CCC2CC1` (stereo not drawn) belongs “inactive”.
As for `Cc1cc([N+](=O)[O-])c2[nH]c(C(=O)N/N=C/c3ccccc3C(=O)O)c(-c3ccccc3)c2c1`, the Potency is 67.5 µM (active).
For `CNC(=O)c1csc(Cc2c(Cl)sc3ccc(Cl)cc23)n1`, the Potency result was “inactive”.
Same read-out and setting: under `CC(C)N1CCc2c(sc(NC(=O)c3ccc(C(=O)c4ccccc4)cc3)c2C(N)=O)C1` stands “inactive”; under `COc1cccc(C(=O)c2sc3nc(-c4ccccc4)cc(C(F)(F)F)c3c2N)c1`, “inactive”; under `CN(C(=O)c1cc2c(cc1Br)OCO2)c1cccc2ccccc12`, “inactive”.
As to `Cc1ccc(-c2nc3ccc(C)cn3c2CC2CCCCC2)cc1`, the Potency entry was “inactive”.
With `CCCN(CCC)c1ccc(/C=C/c2ccnc3ccccc23)cc1`, the Potency result is “inactive”.
Take `CCCN1CC=C2C(C#N)=C(N)C(C#N)(C#N)C(c3cccc(OC)c3OC)C2C1` (stereo not drawn): the Potency entry was “inactive”.
`Cc1ccc(N=Cc2c(O)n(-c3nccs3)c(=O)c3ccccc23)c(C)c1`: the Potency entry was “inactive”.
Take `CCOC(=O)c1ccc2[nH]cc(C(C)=O)c(=O)c2c1`: the Potency result was “inactive”.
Regarding `COc1ccc(NC(=O)c2csc3c2CCCCC3)c(OC)c1`, the Potency entry is “inactive”.
`O=C(NCc1cccc(F)c1)c1cccc2c1C(=O)c1ccc(N3CCOCC3)cc1S2(=O)=O`: the Potency entry was “inactive”.
`CCSC1=NSC2=NC(=O)/C(=C\c3coc4ccccc4c3=O)C(=N)N12`: the Potency entry is “inactive”.

The target in another assay is Rap guanine nucleotide exchange factor 4 (Homo sapiens) (UniProt Q8WZA2). Nature of the assay: Confirmatory qHTS for agonist of cAMP-regulated guanine nucleotide exchange factor 4 (EPAC2) (AID 1645884).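 Note: nucleotide exchange releases bodipy-GDP from Rap1 and this lowers its fluorescence; nearly all actives have a fitted effect of over 65% in size.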 To be noted: EPAC2 GEF activity, Rap1B-BODIPY-GDP fluorescence; series mostly up to 154 µM.
Sequence of Rap guanine nucleotide exchange factor 4 (Homo sapiens) (Q8WZA2 whole entry, looked up): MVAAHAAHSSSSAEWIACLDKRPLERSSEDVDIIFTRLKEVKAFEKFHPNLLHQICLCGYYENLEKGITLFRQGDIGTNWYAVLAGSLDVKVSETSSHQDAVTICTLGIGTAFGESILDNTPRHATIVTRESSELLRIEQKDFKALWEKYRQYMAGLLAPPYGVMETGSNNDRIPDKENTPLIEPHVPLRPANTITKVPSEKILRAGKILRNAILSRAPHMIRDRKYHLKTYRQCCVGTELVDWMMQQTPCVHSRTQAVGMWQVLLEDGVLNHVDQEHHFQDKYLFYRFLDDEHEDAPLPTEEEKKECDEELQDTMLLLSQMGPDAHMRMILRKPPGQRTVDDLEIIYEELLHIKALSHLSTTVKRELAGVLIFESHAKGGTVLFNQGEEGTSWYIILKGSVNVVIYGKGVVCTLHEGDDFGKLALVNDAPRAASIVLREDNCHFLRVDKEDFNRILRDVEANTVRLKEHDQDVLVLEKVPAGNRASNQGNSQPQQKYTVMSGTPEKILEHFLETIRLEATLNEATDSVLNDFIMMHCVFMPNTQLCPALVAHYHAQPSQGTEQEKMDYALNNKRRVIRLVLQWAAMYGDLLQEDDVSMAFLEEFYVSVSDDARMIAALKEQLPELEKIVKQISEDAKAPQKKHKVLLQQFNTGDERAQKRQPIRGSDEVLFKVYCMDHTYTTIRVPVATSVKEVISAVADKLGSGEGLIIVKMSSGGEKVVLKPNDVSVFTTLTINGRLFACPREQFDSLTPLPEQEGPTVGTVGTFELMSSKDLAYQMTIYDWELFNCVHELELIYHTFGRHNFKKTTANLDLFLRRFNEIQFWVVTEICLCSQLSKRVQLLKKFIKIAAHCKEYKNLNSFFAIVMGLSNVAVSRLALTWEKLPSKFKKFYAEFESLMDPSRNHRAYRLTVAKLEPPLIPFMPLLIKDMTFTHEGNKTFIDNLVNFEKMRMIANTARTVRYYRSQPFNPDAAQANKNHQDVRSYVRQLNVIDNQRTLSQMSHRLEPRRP
On to `CCN(CC)c1ccc2cc(C(=O)NNC(=O)c3ccc(S(=O)(=O)N4CCCCC4)cc3)c(=O)oc2c1`, for which the Potency was 112 µM (active).
As to `O=C1c2ccccc2-c2onc3c(Br)cc(NC4CCCCC4)c1c23`, the Potency entry is “inactive”.
Consider `CC(=Nc1ccc(C)cc1C)c1sc2ccccc2c1O`, for which the Potency was 100 µM (active).
The same measure, in the same setting: to `CCSc1nnc(-c2sc3nnc(-c4ccccc4)c(-c4ccccc4)c3c2N)o1` belongs 112 µM (active); to `COc1ccc(Oc2ncc3nc(C)c(=O)n(Cc4cccs4)c3n2)cc1`, “inactive”.
Turning to `COc1cc2c(cc1OC)C1(C)N(CC2)C(C(C)=O)=NN1c1ccc(Cl)cc1` (stereo not drawn), the activation is 18% [at 17.1 µM, percent relative to cAMP agonist control] (inactive).
Consider `COC(=O)C1=NN(c2ccc(C)cc2)C2(S1)SC(C(C)=O)=C(C)N2c1ccccc1` (stereo not drawn), for which the Potency is 100 µM (active).
For `CCCCNc1ccc2c3c(cccc13)C(=O)N(CCCC)C2=O`, the activation is -62.3% [at 17.1 µM, percent relative to cAMP agonist control] (inactive).
Consider `COC(=O)c1cc2oc(C)cc2n1Cc1ccc(C)cc1`, for which the Potency entry was “inactive”.
Regarding `O=C(C1=NN(c2ccccc2)C2C(=O)N(c3ccccc3)C(=O)C12)c1ccccc1` (stereo not drawn), the activation is 11% [at 17.1 µM, percent relative to cAMP agonist control] (inactive).
The same measure, in the same setting: to `O=C1N(Cc2ccccc2)c2ccc(Cl)cc2C12OCCO2` belongs 2.15% [at 17.1 µM, percent relative to cAMP agonist control] (inactive).
In the case of `Cc1cc([N+](=O)[O-])c2[nH]c(C(=O)N/N=C/c3ccccc3C(=O)O)c(-c3ccccc3)c2c1`, the Potency entry was “inactive”.
Consider `COc1cccc(C(=O)c2sc3nc(-c4ccccc4)cc(C(F)(F)F)c3c2N)c1`, for which the Potency result is “inactive”.
Turning to `COc1ccc(NC(=O)c2csc3c2CCCCC3)c(OC)c1`, the Potency result is “inactive”.
